# Screening data: PubChem, Broad Institute
# esBAF inh: blocks esBAF chromatin remodeling in mouse ES cells | Bmi1-luciferase knock-in reporter, 24 h; 100% = twice the neutral-well signal | reporter increase, % at 12.5 µM | 350,000 tested, 2% active | AID 602393; in the data active means activation above about 40%; inconclusive means no clear call, values can overlap the other calls;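 further: a rise in the Bmi1 reporter signal indicates esBAF inhibition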
# Wnt act: activators of Wnt/beta-catenin signaling | Wnt/beta-catenin reporter cell assay, activator, plate reader | activation, % at 9.35 µM | 300,000 tested, 1.2% active; in the data active means activation above about 30%, passing the limit was not always enough; inconclusive means no clear call, values can overlap the other calls
# LMP1 NFkB inh: reduces LMP1-driven NF-kappaB luciferase signal; LMP1-induced NF-kappaB luciferase reporter cells, luminescence; inhibition, % at 12.5 µM; 350,000 tested, 0.69% active; AID 504558; in the data active means inhibition above about 41%; inconclusive means no clear call, values can overlap the other calls
# MITF act: increases MITF-driven TRPM1 promoter luciferase signal; SK-MEL-5 TRPM1-promoter luciferase, 24 h; % of positive control, neutral wells = 0; activation, % at 12.5 µM; 300,000 tested, 0.75% active;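 active means mean activation of at least 80% with every replicate also reaching 80%; inconclusive means mean reaches 80% but some replicate falls short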
# Statin myotox sup: suppressors of simvastatin-induced myotoxicity in C2C12 myotubes; rescue of ATP level, % at 7.49 µM; AID 602340; ATP luminescence, 48 h; scaled: DMSO 0, geranylgeraniol control 100; 330,000 tested, 0.78% active;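 active means mean ATP rescue above about 67%, or every replicate alone reaching that limit, limit read from the data, passing the limit was not always enough; inconclusive means no clear call, values can overlap the other calls; inactive means mean under the limit and some replicate under it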;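 further: myotubes were challenged with 10 µM simvastatin during compound exposure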
# TRPM1 prom inh: MITF TRPM1 promoter inhibition in SK-MEL-5 cells | 330,000 tested, 0.83% active | inhibition, % at 12.5 µM | SK-MEL-5 TRPM1 promoter luciferase, 24 h;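 active means mean inhibition across replicates of 60% or more, whatever share of single replicates reaches that level; inconclusive means some that reach 60%, reason not given; inactive means mean inhibition across replicates below 60%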
# A number is an active result; – = inactive; ? = inconclusive; · = no result shown. Rows were chosen to be rich in hits. Some 4% of all compounds tested hit in one or more screens of this group.
SMILES,esBAF inh,Wnt act,LMP1 NFkB inh,MITF act,Statin myotox sup,TRPM1 prom inh
Cc1cc(C(=O)CSc2nnc(N)s2)c(C)n1C1CC1,–,–,–,–,–,–
O=C(Nc1ccc(NC(=O)c2ccccc2Cl)nc1)c1ccncc1,–,–,–,–,–,–
COc1cc(OC)cc(-c2c(C#Cc3ccsc3)c3cc(-c4ccc(OC)c(F)c4)ccc3n2C)c1,–,–,–,–,–,–
CCOc1cc(-c2noc(N)c2C#N)cc(OCC)c1OCC,–,–,–,–,–,–
C[C@H]1CCCCO[C@@H](CN(C)C(=O)Nc2ccc3c(c2)OCO3)[C@@H](C)CN([C@@H](C)CO)C(=O)c2cc(NS(=O)(=O)c3cccs3)ccc2O1,–,·,·,·,84,·
Cc1noc(C)c1S(=O)(=O)N(C)C[C@H]1OCc2cn(nn2)CCCC(=O)N([C@@H](C)CO)C[C@H]1C,–,·,·,·,–,·
CN(C(=O)CSc1ccc2c(c1)OCCO2)c1ccccc1,60,–,–,–,–,–
CN(Cc1cccs1)C(=O)Cn1cnc2cc([N+](=O)[O-])ccc2c1=O,·,–,–,–,·,–
Cc1ccc(-c2ccc(C(=O)O)c(C)n2)cc1,–,–,–,–,–,–
Cc1ccc(CNC(=O)C23CN(Cc4ccccc4)CC2C(c2ccc([N+](=O)[O-])cc2)=NO3)cc1 (stereo unspecified),–,–,–,–,92,–
CCCc1cc(=O)[nH]c(SCC(=O)Nc2ccccc2C#N)n1,–,·,–,–,98.2,–
O=C(Cc1nc2ccccc2[nH]c1=O)c1ccccc1,·,33,–,–,·,–
CC(C)(C)OC(=O)COc1ccc(/C=N/NC(=O)CN2CCCCC2)cc1,52,–,–,–,–,–
COc1cccc(Cn2c(NCc3ccco3)nc3c2c(=O)n(C)c(=O)n3C)c1,·,–,·,·,·,·
Cc1ccsc1C(=O)OCC(=O)N1CCc2ccccc2C1,57.3,–,–,92.2,–,–
C#CCOc1c(Br)cc(/C=N\NC(=O)CN2CCOCC2)cc1OCC,–,·,–,–,103,–
CC(C)CNC(=S)N1CCN(C(c2ccccc2)c2ccccc2)CC1,·,–,–,–,·,–
C=CCn1cnc2c(nnn2-c2ccc(OC)c(OC)c2)c1=O,·,–,–,–,·,–
COCC(=O)Nc1ccc2c(c1)OC[C@H](C)N(Cc1ccccn1)C[C@@H](C)[C@@H](OC)CN(C)C2=O,–,·,·,·,–,·
CCCC12CN3CCN(CC(C3)/C1=N\NC(=O)c1ccc(F)cc1)C2,–,–,–,–,–,–
COc1ccc(Cn2c(-c3ccco3)nc3oc4ccccc4c(=O)c3c2=O)cc1,68,–,–,·,–,–
Cc1ccc(S(=O)(=O)Nc2ccc3c(c2)CC(=O)N([C@H](C)CO)C[C@@H](C)[C@H](CN(C)Cc2ccc(Cl)c(Cl)c2)O3)cc1,–,·,·,·,103,·
CC1CCC(C(C)C)C(OC(=O)Cn2c(-c3ccc(F)cc3)[n+](C)c3ccccc32)C1 (stereo unspecified),·,–,–,–,·,80
CCOC(=O)C1=C(C)N=c2s/c(=C/c3ccc(OCC(=O)O)c(OC)c3)c(=O)n2C1c1ccc(Cl)cc1 (stereo unspecified),·,–,–,·,·,–
Nc1ccc2nc(NC(=O)C3CCCCC3)sc2c1,52,48,–,–,–,–
SMILES,esBAF inh,Wnt act,LMP1 NFkB inh,MITF act,Statin myotox sup,TRPM1 prom inh
Cc1cc(Cl)ccc1NC(=S)NCc1ccco1,·,–,–,–,·,–
Clc1ccc(-c2noc(/C=C/c3ccccc3)n2)cc1,–,–,–,·,–,–
O=C(CSc1nncs1)Nc1ccc(N2CCCCC2)cc1,57,–,–,–,–,–
O=C(C[C@@H]1CC[C@@H]2[C@H](COC[C@H](O)CN2Cc2cccc(-c3ccncc3)c2)O1)N1CCCCC1,–,·,·,·,–,·
CNC(=O)c1ccsc1NC(=O)c1ccc2c(c1)CCCC2,56,–,–,–,·,–
CCC(=O)Nc1ccc2c(c1)C(=O)N(C)[C@H]1CC[C@H](CC(=O)Nc3ccccc3OC)O[C@@H]1CO2,–,·,·,·,–,·
CC(C)CSc1nnc2c(n1)[nH]c1ccccc12,·,50,–,–,·,–
O=C(O)CCn1c(=O)sc2ccccc21,–,–,–,·,–,–
[O-]/[N+](=C\c1ccc(OC(F)F)cc1)c1ccccc1,–,·,–,·,–,–
Cc1nc(-c2noc(-c3cccc(Cl)c3)n2)c(C(F)(F)F)o1,·,–,–,·,·,–
O=C(Nc1ccc2ncccc2c1)c1ccccc1Br,110.1,·,–,·,–,–
CN(C)C(=O)[C@H]1[C@H](CO)[C@H]2Cn3c(cccc3=O)[C@H]2N1CCc1ccccc1,–,·,·,·,–,·
Cc1cc(C)c(C#N)c(OCC(=O)c2ccc(Br)cc2)n1,–,·,–,–,–,–
CCCc1ccc(-c2cc(C(=O)NCCc3ccc(S(N)(=O)=O)cc3)c3ccccc3n2)cc1,–,·,–,105.7,–,–
CC1CN(c2nc(N(C)c3ccccc3)nc(N)c2[N+](=O)[O-])CC(C)O1 (stereo unspecified),·,–,–,–,·,–
CC(C)c1cc(C(=O)NCc2ccco2)no1,–,–,–,–,–,–
O=C(C[C@H]1C=C[C@@H](NC(=O)CN2CCOCC2)[C@H](CO)O1)NC1CCC1,–,·,·,·,–,·
COc1cc(OC)cc(-c2nc(N)n[nH]2)c1,–,–,–,·,106,–
CCCC(=O)N1CCCC(C(=O)c2cccc(OC(C)C)c2)C1 (stereo unspecified),54,–,–,·,–,–
C[C@H](CO)N1C[C@H](C)[C@@H](CN(C)Cc2ccc(Cl)c(Cl)c2)Oc2ccc(NS(=O)(=O)c3ccc(Cl)cc3)cc2CC1=O,–,·,·,·,84,·
Cc1c(CC(=O)N[C@H](C(=O)O)C(C)C)c(=O)oc2cc3c(cc12)CCC(C)(C)O3,61,35,–,–,–,–
O=C(CCC(=O)c1cccs1)NNC(=O)c1ccccc1O,–,–,–,–,–,–
COc1ccccc1OCCC(=O)OCC(=O)Nc1cc(S(=O)(=O)N(C)C)ccc1Cl,–,–,–,–,–,–
COc1ccc(/C=C/c2nc(-c3ccccc3O)n[nH]2)cc1OC,62,–,–,143,–,–
Cc1ccc(Nc2nc(COC(=O)COc3ccc(C=O)cc3)cs2)cc1,49,–,–,–,–,–
SMILES,esBAF inh,Wnt act,LMP1 NFkB inh,MITF act,Statin myotox sup,TRPM1 prom inh
CC(C)c1cc(C(=O)NCCc2ccccc2)no1,–,39,–,–,–,–
O=C(Nc1nnc(-c2ccc(F)cc2)s1)c1ccco1,46,–,–,106,–,–
C=CCn1c(SCC(=O)NCc2ccco2)nc2ccccc2c1=O,·,–,–,–,·,–
COc1cccc2c1C(=O)c1c(O)c3c(c(O)c1C2=O)CC(O)(C(=O)CO)CC3OC1CC(N(C)C)C(O)C(C)O1 (stereo unspecified),·,–,87,·,·,69
Nc1ccccc1-c1nnc(-c2ccc(-c3ccccc3)cc2)o1,–,·,–,91,–,–
Cc1cc(C)cc(OCC(O)CN2CCC(CN3C(=O)c4cccc5cccc(c45)C3=O)CC2)c1 (stereo unspecified),·,–,–,–,·,71.5
COc1ccccc1S(=O)(=O)N(C)C[C@H]1Oc2ncc(-c3ccc(C)cc3)cc2C(=O)N([C@@H](C)CO)C[C@H]1C,–,·,·,·,–,·
CSc1nc(-c2ccc(C)cc2)nc(C(Cl)Cl)n1,·,·,60,·,·,77
CCN(CC(=O)Nc1c(F)cccc1F)C(=O)CNC(=O)c1cccs1,–,38.2,–,–,–,–
O=C(COC(=O)c1c(F)cccc1Cl)NC1CCCCC1,·,–,–,85.2,–,–
